Reference: the supplement of paper PMC6522484
± gives the standard deviation of the averaged measurements.

What was measured:
DLD1 [1] = experiment: cell viability (CellTiter-Glo) relative to plate median (fraction of plate median); higher = more viable cells; details: 5 µM; treatment time 24 h; reporter: 7TFP
Procedure, shortened: (§1)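 Colorectal cancer lines with stably integrated lentiviral TCF/Wnt firefly luciferase reporters received library compounds at a final 5 µM, 24 h after seeding into 384-well plates, for a 24 h exposure. Reported figures are plate-median-normalised firefly luciferase or CellTiterGlo luminescence per well. They average two independent replicates.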

HCT116 = experiment: as above; details: 5 µM; treatment time 24 h; reporter: TCF4/Wnt
Procedure, shortened: as §1

SW480 [2] = experiment: as above; details: 5 µM; treatment time 24 h; reporter: 7TFP
Procedure, shortened: as §1

DLD1 [3] = experiment: TCF/Wnt firefly luciferase reporter signal relative to plate median (fraction of plate median); higher = higher Wnt reporter signal; details: 5 µM; treatment time 24 h; reporter: 7TFP
Procedure, shortened: as §1

SW480 [4] = experiment: as above; details: 5 µM; treatment time 24 h; reporter: 7TFP
Procedure, shortened: as §1

Compound | cell viability (DLD1 [1]) | cell viability (HCT116) | cell viability (SW480 [2]) | TCF/Wnt firefly luciferase reporter signal (DLD1 [3]) | TCF/Wnt firefly luciferase reporter signal (SW480 [4])
COC(=O)c1c(C)cc(OC)cc1O | 0.99 ± 0.071 | 1.03 ± 0.081 | 0.951 ± 0.05 | 0.885 ± 0.047 | 0.869 ± 0.08
CCCCC(CC)CN1CN(CC(CC)CCCC)CC(C)(N)C1 (stereo not given) | 0.96 ± 0.071 | 0.988 ± 0.032 | 0.985 ± 0.0028 | 1.01 ± 0.048 | 0.997 ± 0.018
Cc1cn[nH]c1 | 0.959 ± 0.021 | 0.939 ± 0.018 | 1.01 ± 0.021 | 0.768 | 0.892 ± 0.11
CN(C)CCC(c1ccc(Br)cc1)c1ccccn1 (stereo not given) | 0.931 ± 0.15 | 1.055 ± 0.0071 | 0.922 ± 0.061 | 1.11 ± 0.11 | 1.055 ± 0.0071
O=C(O)/C=C/c1ccc(O)c(O)c1 | 0.941 ± 0.046 | 1.05 ± 0.05 | 1.03 ± 0.081 | 0.983 ± 0.14 | 1.03 ± 0.035
CO/N=C(\C(=O)N[C@@H]1C(=O)N2C(C(=O)OCOC(=O)C(C)(C)C)=C(/C=C\c3scnc3C)CS[C@H]12)c1csc(N)n1 | 1.025 ± 0.0071 | 0.985 ± 0.0042 | 0.901 ± 0.0071 | 0.809 ± 0.029 | 0.854 ± 0.14
C[C@]12CCC(=O)C=C1CC[C@@H]1[C@@H]2[C@@H](O)C[C@@]2(C)[C@H]1CC[C@]2(O)C(=O)COC(=O)CCC(=O)O | 1.07 ± 0.042 | 1.11 | 1.03 ± 0.035 | 1.01 ± 0.02 | 1 ± 0.099
CC(C)c1c(O)c(-c2cc3c(c(C(C)C)c2O)CCC2C(C)(C)CCC[C@]32C)cc2c1CCC1C(C)(C)CCC[C@]21C (stereo not given in full) | 1.02 ± 0.083 | 1.07 ± 0.1 | 1.02 ± 0.035 | 1.26 ± 0.26 | 1.09 ± 0.014
NC(N)=Nc1nc(CSCC/C(N)=N/S(N)(=O)=O)cs1 | 1 ± 0.083 | 1.01 ± 0.028 | 0.916 ± 0.054 | 1.12 ± 0.092 | 1.11 ± 0.035
C[C@@H]1O[C@@H]1P(=O)(O)O | 1.04 | 0.995 ± 0.15 | 1.06 ± 0.028 | 1.03 ± 0.028 | 0.997 ± 0.22
Cc1ncc([N+](=O)[O-])n1CCO | 1.08 ± 0.064 | 1.06 ± 0.071 | 1.02 ± 0.014 | 1.06 ± 0.042 | 0.964 ± 0.11
COc1ccc2c(c1)OC/C(=C\c1ccc(OC)c(O)c1)C2=O | 0.933 ± 0.054 | 1.02 | 1.03 ± 0.035 | 0.972 ± 0.11 | 0.98 ± 0.086
COc1cc2c(cc1-c1coc3c4c(c(OC)cc3c1=O)OC(C)(C)C=C4)OCO2 | 0.998 ± 0.017 | 1.06 ± 0.014 | 0.986 ± 0.018 | 0.892 ± 0.014 | 0.938 ± 0.0099
C[C@H]1[C@H](C)CC[C@]2(C(=O)O)CC[C@]3(C)C(=CC[C@@H]4[C@@]5(C)C[C@@H](O)[C@H](O)[C@@](C)(CO)[C@@H]5CC[C@]43C)[C@H]12 | 1.04 ± 0.072 | 1.1 ± 0.15 | 1.1 ± 0.021 | 0.974 ± 0.093 | 1.05 ± 0.035
C[C@]12C=CC(=O)C=C1CC[C@H]1[C@@H]3C[C@@H](O)[C@](O)(C(=O)CO)[C@@]3(C)C[C@H](O)[C@@]12F | 0.999 ± 0.086 | 1.01 ± 0.047 | 0.982 ± 0.012 | 0.951 ± 0.069 | 0.89 ± 0.15
CCOC(=O)c1c(C)c(Cl)c(O)c(Cl)c1O | 0.991 ± 0.042 | 0.987 ± 0.013 | 0.9025 ± 0.0078 | 0.966 ± 0.013 | 0.994 ± 0.052
O=C(O)C1=C(CSc2nnnn2CS(=O)(=O)O)CS[C@@H]2[C@H](NC(=O)[C@H](O)c3ccccc3)C(=O)N12 | 0.951 ± 0.025 | 1.05 ± 0.071 | 0.973 ± 0.052 | 0.915 ± 0.023 | 0.968 ± 0.04
COC(=O)/C(=C1/OC(=O)C(c2ccccc2)=C1O)c1ccccc1 | 1.06 ± 0.057 | 1.02 ± 0.12 | 1.07 ± 0.064 | 1.05 ± 0.14 | 1.1 ± 0.05
COc1cc(N)c(Cl)cc1C(=O)NC1CCN(Cc2ccccc2)CC1 | 0.971 ± 0.026 | 0.883 ± 0.041 | 0.975 ± 0.0071 | 0.8815 ± 0.0021 | 0.998 ± 0.017
CO[C@H]1/C=C/O[C@@]2(C)Oc3c(C)c(O)c4c(O)c(c5c(nc6cc(C)ccn65)c4c3C2=O)NC(=O)/C(C)=C\C=C\[C@H](C)[C@H](O)[C@@H](C)[C@@H](O)[C@@H](C)[C@H](OC(C)=O)[C@@H]1C | 1.05 ± 0.093 | 1.1 ± 0.035 | 1.04 ± 0.042 | 1.05 ± 0.15 | 1.11 ± 0.071
C/C(=C\C(=O)OCCCCCCCCC(=O)O)C[C@@H]1OC[C@H](C[C@@H]2O[C@H]2[C@@H](C)[C@H](C)O)[C@@H](O)[C@H]1O | 0.973 ± 0.052 | 1 ± 0.025 | 0.939 ± 0.017 | 0.9545 ± 0.0021 | 1.03 ± 0.028
CO/N=C1\CN(c2nc3c(cc2F)c(=O)c(C(=O)O)cn3C2CC2)CC1CN (stereo not given) | 1.04 ± 0.06 | 1.09 ± 0.057 | 0.995 ± 0.021 | 0.971 ± 0.11 | 1.06 ± 0.042
CC(=O)OC(C)C[N+](C)(C)C (stereo not given) | 0.968 ± 0.1 | 1.03 ± 0.08 | 0.997 ± 0.019 | 1.01 ± 0.071 | 1.01 ± 0.021
CCn1nc(C(=O)O)c(=O)c2cc3c(cc21)OCO3 | 1.01 ± 0.035 | 0.972 ± 0.015 | 0.988 ± 0.088 | 1 ± 0.11 | 0.875 ± 0.14
CC(=O)C[C@@H]1C[C@H](O)c2c(O)cccc2C1=O [Bhimanone] | 1.06 ± 0.035 | 1.03 ± 0.035 | 1.05 ± 0.14 | 1.11 ± 0.035 | 1.12 ± 0.057
COc1c2occc2cc2ccc(=O)oc12 | 1.04 ± 0.05 | 1.02 ± 0.089 | 1.05 ± 0.014 | 1.09 ± 0.21 | 1.1 ± 0.057
CC(C)[N+]1(C)[C@@H]2CC[C@H]1C[C@@H](OC(=O)C(CO)c1ccccc1)C2 (stereo not given in full) | 1.02 ± 0.13 | 0.989 ± 0.16 | 0.953 ± 0.065 | 1 ± 0.013 | 0.935 ± 0.076
CO[C@@]1(NC(=O)CSCC#N)C(=O)N2C(C(=O)O)=C(CSc3nnnn3C)CS[C@@H]21 | 0.998 ± 0.031 | 1.11 ± 0.057 | 0.9035 ± 0.0021 | 0.928 ± 0.023 | 1.02
